The source of these data is PubChem BioAssay.

Test [1] can be described thus: StAR promoter reporter inhibitors, counter-screen for LRH-1 inverse agonist project, cell-based, luminescence, high throughput (AID 651611; in the data active = inhibition above about 28%). Conditions: StAR promoter luciferase reporter counterscreen, at 3.6 µM, active compounds read high.
Test [2] has as its target Nuclear receptor subfamily 5 group A member 2 (Homo sapiens) (UniProt O00482). As to the kind of experiment: NR5A2 activity suppression in reporter cells – cell-based, luminescence, confirmation (AID 651613; in the data active = inhibition above about 42%;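 note: HEK293T cells co-transfected with LRH-1 and StAR promoter luciferase reporter; 0% = vehicle wells and 100% = parental cells lacking receptor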). Conditions: cell-based LRH-1 luciferase reporter, inverse agonism; at 3.6 µM; active compounds read high.
Test [3] deals with Steroidogenic factor 1 (Homo sapiens) (UniProt Q13285). As to the kind of experiment: inverse agonism at SF1 nuclear receptor – cell-based, luminescence, high throughput, counter-screen for LRH-1 inverse agonist project (AID 651614; in the data active = inhibition above about 44%;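 note: cells cotransfected with StAR promoter reporter and SF1 expression vector; 0% = vehicle on cells with receptor and 100% = vehicle on cells lacking receptor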). Conditions: cell-based SF1 luciferase reporter, at 3.6 µM, active compounds read high.
Sequence of Steroidogenic factor 1 (Homo sapiens) (Q13285 whole entry, looked up, the tested form may be a part): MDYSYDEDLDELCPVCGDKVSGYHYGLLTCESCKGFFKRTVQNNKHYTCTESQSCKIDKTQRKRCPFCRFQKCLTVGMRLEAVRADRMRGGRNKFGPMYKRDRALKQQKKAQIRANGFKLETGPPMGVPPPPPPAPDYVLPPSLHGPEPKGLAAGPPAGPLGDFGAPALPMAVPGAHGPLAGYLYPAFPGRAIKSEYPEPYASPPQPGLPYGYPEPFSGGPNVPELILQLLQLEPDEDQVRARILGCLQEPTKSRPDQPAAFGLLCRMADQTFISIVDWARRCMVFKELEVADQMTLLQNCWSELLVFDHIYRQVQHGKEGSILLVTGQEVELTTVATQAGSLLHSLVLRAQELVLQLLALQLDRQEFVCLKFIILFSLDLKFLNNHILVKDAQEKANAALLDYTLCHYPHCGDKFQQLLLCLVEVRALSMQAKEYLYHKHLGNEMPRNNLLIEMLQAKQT
The nature of test [4]: compounds suppressing VP16-driven luciferase signal – cell-based, luminescence, high throughput, counter-screen for LRH-1 inverse agonist project (AID 651615). Conditions: Gal4-VP16 luciferase reporter cells, at 3.6 µM, active compounds read high.

Unmarked numbers belong to inactive results. The source made the active and inactive calls. Cut-off read from the data, not from the text of the source, unless noted: active = inhibition above about 33%; inactive = the rest.

Sequence of Nuclear receptor subfamily 5 group A member 2 (Homo sapiens) (O00482 whole entry, looked up): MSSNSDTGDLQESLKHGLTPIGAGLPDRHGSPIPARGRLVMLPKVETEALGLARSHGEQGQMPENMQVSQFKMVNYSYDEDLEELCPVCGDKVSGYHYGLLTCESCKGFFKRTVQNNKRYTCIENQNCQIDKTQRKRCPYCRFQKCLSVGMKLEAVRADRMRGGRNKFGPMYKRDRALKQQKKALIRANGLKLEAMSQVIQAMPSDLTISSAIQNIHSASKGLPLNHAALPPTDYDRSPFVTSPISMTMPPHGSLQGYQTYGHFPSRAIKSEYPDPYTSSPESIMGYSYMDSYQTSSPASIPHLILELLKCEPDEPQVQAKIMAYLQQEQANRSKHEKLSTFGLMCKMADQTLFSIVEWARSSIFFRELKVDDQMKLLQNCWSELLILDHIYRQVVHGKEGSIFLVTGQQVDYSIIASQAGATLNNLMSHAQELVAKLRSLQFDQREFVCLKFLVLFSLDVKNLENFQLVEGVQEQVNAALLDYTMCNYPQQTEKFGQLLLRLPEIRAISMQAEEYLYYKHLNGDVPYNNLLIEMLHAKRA

Turning to `Cc1ccc(S(=O)(=O)N2CC(O)CC2C(=O)OCC(=O)Nc2ccc([N+](=O)[O-])cc2C(F)(F)F)cc1C` (centres undefined), the inhibition in test [1] is 18.7%; in test [2] it was 60.5% (active); in test [3], 56% (active); in test [4], -5.69%.
For `S=C(NCc1ccc(Cl)cc1)Nc1ccncc1`, the inhibition in test [1] was 24.2%; in test [2], 80.9% (active); in test [3], 72.8% (active); in test [4] it was 35.1% (active).
As to `CC(=O)Nc1ccc(-c2ccnc3c2CC(C(=O)NCc2ccco2)O3)cc1` (centres undefined), the inhibition in test [1] was 48.1% (active); in test [2], 42.6% (active); in test [3] it was 44.6% (active); in test [4] it was 24.2%.
On to `CCOC(=O)c1cccc(C2=CC(=O)CC(C)(C)C2)c1`, for which the inhibition is 1.21% in test [1], 46.3% (active) in test [2], 48.8% (active) in test [3] and -12% in test [4].
Regarding `CCOc1ccc(CCNC(=O)COC(=O)c2cccnc2OCC)cc1OCC`, the inhibition was 2.1% in test [1], 53.3% (active) in test [2], 48.7% (active) in test [3] and 0.35% in test [4].
On the same counts, the results for `C/C(=N\Nc1nc(C)c(C)s1)c1ccc([N+](=O)[O-])cc1` are -12.6%, 49.1% (active), 47.8% (active) and -2.81%.
As for `CC1=C(n2nnc([N+](=O)[O-])n2)C(c2cccnc2)C(C#N)=C(N)O1` (centres undefined), the inhibition was 6.01% in test [1], 17.6% in test [2], 21.5% in test [3] and -0.44% in test [4].
Turning to `CC1(C(=O)NCc2ccc3c(c2)OCO3)CCN1C(=O)Cc1ccc(Cl)cc1Cl` (centres undefined), the inhibition was 7.73% in test [1], 56.5% (active) in test [2], 47% (active) in test [3] and -2.52% in test [4].
In the case of `CCOc1ccc(CCNC(=O)COC(=O)c2nc3nc(C)cc(C)n3n2)cc1OCC`, the inhibition in test [1] was 9.65%; in test [2], 48.8% (active); in test [3], 38.2%; in test [4], -0.98%.
In the case of `O=C(NCc1cccc(C(F)(F)F)c1)c1cccc(Cl)c1Cl`, the inhibition is 7.41% in test [1], 46.9% (active) in test [2], 48% (active) in test [3] and 11.8% in test [4].
As to `O=C(Nc1cc(Cl)ccc1-n1cncn1)c1ccc([N+](=O)[O-])s1`, the inhibition in test [1] is 23.2%; in test [2] it was 68.4% (active); in test [3], 69.2% (active); in test [4], -10.3%.
Taken in the same sequence, the figures for `CC(NC(=O)c1ccco1)C(c1cccs1)N1CCN(c2ccccc2)CC1` (centres undefined) were 6.91%, 34.9%, 34.2% and -0.25%.
Regarding `COc1cc2c(=O)[nH]c3cc([N+](=O)[O-])ccc3c2cc1[N+](=O)[O-]`, the inhibition in test [1] was -3.92%; in test [2], 64.6% (active); in test [3], 56.6% (active); in test [4], -22.2%.
Take `CCCN(CC(=O)Nc1ccc(C(C)=O)cc1)CC(=O)Nc1ccccc1C`: the inhibition in test [1] is 1.27%; in test [2], 62.4% (active); in test [3], 56% (active); in test [4] it was 9.79%.
Turning to `Cc1onc(-c2c(F)cccc2Cl)c1C(=O)c1ccc(F)cc1`, the inhibition in test [1] is 2%; in test [2], 46.1% (active); in test [3], 46.2% (active); in test [4], -8.21%.
In the case of `COc1cc(-c2noc(C)c2/C=C/c2ccc(N)cc2)cc(OC)c1OC`, the inhibition in test [1] was 64.6% (active); in test [2], 38.5%; in test [3] it was 55.2% (active); in test [4], -29.3%.
On the same counts, the results for `CCCCOCCCNc1ncnc2c1[nH]c1ccccc12` are 13.1%, 50% (active), 53.6% (active) and 42.3% (active).
In the case of `CC(=O)NC(Cc1c[nH]c2ccccc12)C(=O)OCC(=O)Nc1ccc2c(c1)OCO2` (centres undefined), the inhibition in test [1] was 12.4%; in test [2], 56.8% (active); in test [3], 56.7% (active); in test [4], -12.7%.
On the same counts, the results for `CN(C)c1cc[n+](Cc2c(Cl)cccc2Cl)cc1` are 7.95%, 73.2% (active), 68.2% (active) and 45.7% (active).
As to `COc1ccccc1-n1c(SCC(=O)Nc2ccc(Cl)cc2)nc(O)c(Cc2ccccc2)c1=O`, the inhibition in test [1] was 16.2%; in test [2] it was 55.1% (active); in test [3] it was 56% (active); in test [4] it was 0.94%.
Consider `CC(O)(c1cccc(F)c1)c1nc(-c2ccc(S(C)(=O)=O)cc2)cs1` (centres undefined), for which the inhibition in test [1] was 2.43%; in test [2], 48.7% (active); in test [3] it was 44.9% (active); in test [4] it was -6.85%.
In the case of `CC(=O)c1ccc(-c2cnc3c(NC=O)cc(-c4ccc(S(C)(=O)=O)cc4)cn23)cc1`, the inhibition is 31.7% (active) in test [1], 74.8% (active) in test [2], 70.3% (active) in test [3] and -0.51% in test [4].
On to `O=[N+]([O-])c1ccc(S(=O)Cc2ccccc2)c([N+](=O)[O-])c1` (centres undefined), for which the inhibition was 8.41% in test [1], 43.5% (active) in test [2], 22.4% in test [3] and 16.7% in test [4].
With `O=C(CSc1nnnn1C1CCCC1)Nc1ccc2c(c1)OCCO2`, the inhibition in test [1] is -0.49%; in test [2], 44.7% (active); in test [3], 42.3%; in test [4] it was -30.9%.
Consider `C=CCn1c(SCC(=O)Nc2ccccc2C)nc(O)cc1=O`, for which the inhibition was 9.34% in test [1], 57.8% (active) in test [2], 52.2% (active) in test [3] and -13.2% in test [4].
Regarding `O=C(Cn1ccc(=O)[nH]c1=O)c1ccc([N+](=O)[O-])o1`, the inhibition in test [1] is 13.1%; in test [2], 14.3%; in test [3], 14.9%; in test [4], -16.8%.
